# ChEMBL document CHEMBL4513216, “Probing the Open Global Health Chemical Diversity Library for Multistage-Active Starting Points for Next-Generation Antimalarials” (ACS Infect Dis, 2020)
# The whole screen tested about 65,000 compounds, of which about 2,100 (3.2%) showed an effect of 50% or more. The median lay at about -52%. Shown is part of a subset that was picked to be rich in strong results.
# Test system: Plasmodium falciparum
# Test: Screen against P. falciparum Asexual Blood Stage (ABS), at 5uM
# Type: functional, Dd2
# Settings: tested at 5 uM
row,Compound,INHIBITION [%]
1,CN(C)c1ncc(C2Nc3cc(Cl)ccc3C3=NCCCN32)cn1 (stereo not drawn),-9.81
2,COc1ccc(F)cc1S(=O)(=O)NCC(c1cccn1C)N(C)C (stereo not drawn),-7.7
3,Cc1nc(C)c(C(C)NCc2c(C)nn(CC(C)C)c2N(C)C)s1 (stereo not drawn),-40.1
4,Cn1cnc2c1C(COCc1ccccc1)N(Cc1ccncc1)CC2 (stereo not drawn),51.6
5,CN(CC1CCN(CCO)CC1)CC(O)c1ccc(F)cc1 (stereo not drawn),69.1
6,CC(C)CC(C)NCc1cccnc1N1CCN(c2ccccn2)CC1 (stereo not drawn),56.6
7,Cc1cc(-c2nccs2)nc(C2CCN(Cc3cccs3)CC2)n1,16.1
8,O=C(O)c1cc(-c2ccncc2F)cc(S(=O)(=O)N2CCCCCC2)c1,-154
9,CN(C)CCNCC1(O)CCCN(Cc2cccc(F)c2F)C1=O (stereo not drawn),-65.2
10,O=C(Nc1ccc(F)cc1)N1C[C@@H]2CC[C@H]1CN(Cc1cccnc1)C2,-74.3
11,Cc1cc(C)c2cc(CNCC3CCCO3)c3nn(C)c(=O)n3c2c1 (stereo not drawn),7.98
12,CN(C)Cc1cccc(-c2cccnc2C(=O)NCc2cn(C)cn2)c1,-167
13,O=S(=O)(NCCCn1cncn1)c1ccc2c(c1)CCCC2,-159
14,Cc1ccc(-c2cc(C(=O)NCCCc3csc(N)n3)[nH]n2)s1,66.5
15,CC(C)(C)c1cc(CN2C[C@H]3CC[C@@H](C2)N(Cc2ccccn2)C3)n[nH]1,47.7
16,COC(=O)c1ncccc1N1CCN(C(=O)CN2CCOCC2)CC1,-131
17,O=C(c1cocn1)N1C[C@H]2CCC[C@@]2(COc2ccccn2)C1,52.1
18,COc1ccc(Cl)cc1NCc1cc(C)on1,-142
19,FC1(F)CCN(Cc2ccncc2)CC12CCN(c1cccnc1)C2 (stereo not drawn),19.1
20,Cc1nc(NCCCn2cccn2)c2c(n1)c(C)nn2C,-54.6
21,Nc1ncccc1C(=O)NCc1cccc(Br)c1,-72
22,O=C(NCc1ccco1)[C@H]1CC[C@@H]2[C@@H](CCN2Cc2nccs2)O1,-11.2
23,Cc1cc2c(cc1CN1CCCCC1CCn1ccnc1C)OCO2 (stereo not drawn),67.7
24,CC(=O)NCC(=O)N1Cc2nccn2CC(COc2cccnc2)C1 (stereo not drawn),-98.1
25,CCN1CCO[C@]2(CCC[C@H]2COCc2csc(C)n2)C1,57.7
26,CCc1cc(N2CCSCC2)n2nc(C)c(C)c2n1,-90.3
27,CCN(CC)S(=O)(=O)N1C[C@@H](O)[C@H](Oc2cccc(F)c2)C1,-6.79

row,Compound,INHIBITION [%]
1,COc1ccc(CN(C)C(=O)Cc2c(C)nn(C)c2C)cc1F,-154
2,N#Cc1cccc(C(=O)N2CCCC(O)(CO)CC2)c1 (stereo not drawn),-41.3
3,FC(F)c1nnc2ccc(N3CCC4(CCOC4)C3)nn12 (stereo not drawn),-52.7
4,CC(NC(=O)CSCC(N)=O)c1ccc(Oc2ccccc2)cc1 (stereo not drawn),-25.1
5,CS(=O)(=O)N1CCC(c2nc3ccc(-c4cccc(F)c4)cn3n2)CC1,-44.9
6,CN(CC1(O)CCCN(Cc2cccc(F)c2F)C1=O)C1CCCCC1 (stereo not drawn),65
7,CCC1(CO)CCN(C(=O)c2cc(COc3ccccc3F)[nH]n2)CC1,-66.6
8,Cc1ccc(CN2CC[C@@H](O)[C@@H]2Cc2cnn(C)c2)o1,-75.8
9,CCc1n[nH]c(C(=O)N2CCN(c3ccc4ccccc4c3)CC2)c1C,-8.02
10,CC1CCN(CCNC(=O)c2ccn(-c3ccc(F)cc3)n2)CC1,60.9
11,O=C(NCc1cnn2cccnc12)c1cccc(CC2CCNCC2)c1,66.1
12,CN1CCCn2c(nc(CNS(=O)(=O)C3CC3)cc2=O)C1,-41.3
13,CNS(=O)(=O)c1cccc(C(C)NCc2ccc(F)cc2F)c1 (stereo not drawn),-3.64
14,CCCc1ccc(OCCNCc2ccco2)c(OC)c1,51.5
15,Cc1ccc(-c2c(C(=O)NC3CCN(C)CC3)csc2C)cc1,61.9
16,CC(C)NC(=O)C1CCC2(CCN(Cc3cnn(C)c3)CC2)CO1 (stereo not drawn),-63.9
17,COc1cc(F)ccc1-c1ncccc1NC(=O)C(C)C,-81.8
18,N#Cc1ccc(NCCCN2C(=O)COc3ccccc32)nc1,-30.6
19,Cc1nc(C2CCCN2CC(=O)NCCOc2ccccc2)no1 (stereo not drawn),-62.7
20,COc1ccccc1NCc1cscn1,-46.4
21,CN(C)C(CNCc1nc(-c2ccsc2)no1)c1cccs1 (stereo not drawn),12.3
22,Cc1cc(C2CCCN(C(=O)COc3cccc(F)c3)C2)n[nH]1 (stereo not drawn),-49.4
23,Cc1ccccc1C1(C(=O)NCCN2CCCC2)CCOCC1,-5.04
24,O=S(=O)(c1cccs1)N1CC[C@@H](O)[C@@H]1Cc1ccncc1,-17
25,CCOc1cccc(C(=O)Nc2ccncc2)c1,-39.7
26,COc1cccc2c1OCC(Cc1cc(C(=O)N3CCCC3)ccn1)C2 (stereo not drawn),-9.28
